Assay outcomes as filed in PubChem.
V-ATPase pHluor: regulators of yeast V-ATPase proton pumping, primary screen, pHLuorin cytosolic pH fluorescence; S. cerevisiae; response, % at 10 µM; 350,000 compounds, 0.37% hits; AID 504577, 2011; in the data active means response mostly above about 7.3%, no sharp cut-off; inactive means mostly below about 5.4%; further: actives read high
NALP1 inh: NALP1 inflammasome inhibitors in reconstituted yeast, colorimetric, S. cerevisiae, triplicate retest; S. cerevisiae NALP1/ASC/caspase-1 growth, X-gal OD620, 72 h; inhibition, % at 10 µM; 280,000 compounds, 0.61% hits; AID 2071, 2009; in the data active means inhibition mostly above about 24%, no sharp cut-off; inactive means mostly below about 32%
PERK inh: block of dimerizer-induced PERK translation repression, primary screen, PERK inhibitor project, CHO PERK-DD cells, SEAP luminescence, HTS. Eukaryotic translation initiation factor 2-alpha kinase 3 (Homo sapiens), Q9NZJ5. CHO PERK-DD fusion, SEAP luminescence translation reporter. inhibition, % at 5.6 µM. 220,000 compounds, 0.17% hits;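 active means inhibition above the mean inhibition of all tested compounds plus 3 SD, set separately per screening campaign, cut at about 2.9% in these data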;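 further: PERK kinase domain activated by AP20187 dimerizer at 100 nM; 0% = DMSO with dimerizer and 100% = rapamycin at 8.4 µM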
Target sequence (Q9NZJ5 whole entry, looked up, the tested form may be a part): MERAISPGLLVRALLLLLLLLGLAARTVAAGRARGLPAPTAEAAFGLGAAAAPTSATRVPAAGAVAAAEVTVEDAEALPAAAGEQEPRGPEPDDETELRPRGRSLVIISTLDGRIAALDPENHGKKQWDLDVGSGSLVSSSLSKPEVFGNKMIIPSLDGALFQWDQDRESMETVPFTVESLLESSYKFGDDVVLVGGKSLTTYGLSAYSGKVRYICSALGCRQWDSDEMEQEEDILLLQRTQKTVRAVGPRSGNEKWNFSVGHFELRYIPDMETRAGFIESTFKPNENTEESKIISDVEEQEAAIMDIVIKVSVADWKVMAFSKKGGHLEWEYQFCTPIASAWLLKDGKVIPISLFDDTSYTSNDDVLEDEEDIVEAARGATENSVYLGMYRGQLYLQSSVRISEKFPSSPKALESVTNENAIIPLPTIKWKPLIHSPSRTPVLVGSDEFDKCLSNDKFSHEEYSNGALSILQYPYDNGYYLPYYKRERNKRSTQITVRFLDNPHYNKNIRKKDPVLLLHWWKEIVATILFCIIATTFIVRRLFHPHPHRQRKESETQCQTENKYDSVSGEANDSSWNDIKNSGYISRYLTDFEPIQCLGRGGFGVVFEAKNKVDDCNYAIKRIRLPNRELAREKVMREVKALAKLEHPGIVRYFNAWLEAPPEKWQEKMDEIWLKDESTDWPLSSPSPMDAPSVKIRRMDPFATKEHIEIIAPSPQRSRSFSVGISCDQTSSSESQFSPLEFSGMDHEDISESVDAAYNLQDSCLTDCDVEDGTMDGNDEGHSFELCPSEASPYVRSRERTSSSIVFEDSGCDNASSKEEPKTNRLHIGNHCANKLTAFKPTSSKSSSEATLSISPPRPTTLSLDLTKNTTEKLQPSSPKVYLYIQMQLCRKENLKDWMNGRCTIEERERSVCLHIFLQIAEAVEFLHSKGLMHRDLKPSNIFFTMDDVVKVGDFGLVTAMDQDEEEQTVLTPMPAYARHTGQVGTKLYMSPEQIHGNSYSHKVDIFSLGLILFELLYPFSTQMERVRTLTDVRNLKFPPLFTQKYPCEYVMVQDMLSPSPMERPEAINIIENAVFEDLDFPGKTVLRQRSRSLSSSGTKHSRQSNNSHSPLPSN
NALP3 yeast inh: NALP3 inflammasome inhibitors in reconstituted yeast, primary screen, luminescence, uHTS; Yeast reconstituted NLRP3/ASC/caspase-1, beta-gal luminescence, 24 h; inhibition, % at 10 µM; 330,000 compounds, 0.39% hits; AID 2825, 2010;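 active means inhibition of 50% or more; inactive means inhibition below 50%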;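 further: plate controls were induced DMSO wells for no effect and uninduced yeast grown without galactose for full effect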
CR mimetic SO: reduction of superoxide in aged yeast, primary screen, HTS; S. cerevisiae aged cells, superoxide DHE fluorescence; active compounds read low; superoxide response (% of plate mean), % at 10 µM; 330,000 compounds, 0.18% hits; AID 2690, 2010;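 active means superoxide response under a set limit, about three screen SD below normal, cut at about 65% in these data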;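 further: yeast aged for seven days with compound at 30 °C before DHE staining; 100% = average MFI of all compound-treated wells on the plate with controls excluded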
Rce1 inhib: yeast Rce1p protease inhibitors, primary screen, biochemical, fluorescence, cell-free homogeneous. 290,000 compounds, 0.27% hits. calls only. AID 2563, 2010. CAAX prenyl protease 2 (Saccharomyces cerevisiae (strain ATCC 204508 / S288c)), Q03530. yeast membranes, quenched prenylated peptide cleavage fluorescence;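 active means fall in fluorescence gain of 50% or more versus controls, with final raw signal at or below 3038400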;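 further: plate controls were neutral control wells for no effect and wells lacking membranes for full effect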
An asterisk follows results filed as active. Hits are enriched below; roughly 1.6% of the tested compounds scored in any of these assays.

`CC(=O)N1C[C@H]2CON(C)[C@H]2C[C@H]1c1cccc(N2CCOCC2)c1` gave V-ATPase pHluor 3.
O=C(c1ccc(Br)cc1)C(CN1CCOCC1)c1ccccc1 (stereo unspecified) was read as V-ATPase pHluor 2, NALP1 inh 39*, NALP3 yeast inh 20, CR mimetic SO 89 and Rce1 inhib inactive.
`COc1ccc([C@H]2C[C@@H](O)[C@H](n3cc(C4CC4)nn3)CN2C(=O)c2cccs2)cc1` gave V-ATPase pHluor 1.
Cc1ccc(OCCN2C(=O)C(=O)c3cc(C)ccc32)cc1 was read as V-ATPase pHluor 0, NALP1 inh -3, PERK inh 1, NALP3 yeast inh 7, CR mimetic SO 103 and Rce1 inhib active.
For CCNC(=O)N(CC)C[C@H]1N[C@@](Cc2ccccc2)(C(=O)OC)[C@H]2C(=O)N(C)C(=O)[C@@H]12 the results were V-ATPase pHluor -1, NALP3 yeast inh 6 and CR mimetic SO 124.
`CCCC(=O)N1CCN(Cc2ccc3c(c2)OCO3)CC1` gave V-ATPase pHluor -2, NALP1 inh 23, PERK inh 1, NALP3 yeast inh -15, CR mimetic SO 99 and Rce1 inhib inactive.
Cc1ccc(NC(=O)CCc2ccc(S(=O)(=O)NC3CCCCC3)cc2)cc1 was read as V-ATPase pHluor -2, NALP1 inh 4, PERK inh 0, NALP3 yeast inh 0, CR mimetic SO 97 and Rce1 inhib active.
Screening CCN(CC)C(=O)C(=O)N/N=C/c1cccs1 returned V-ATPase pHluor 1, NALP1 inh -5, PERK inh 3.1*, NALP3 yeast inh 9, CR mimetic SO 98 and Rce1 inhib inactive.
For COc1ccc(C(=O)COC(=O)C2COc3ccccc3O2)c(OC)c1 (stereo unspecified) the results were V-ATPase pHluor -2.
Screening O=c1[nH]cc(F)c(=O)[nH]1 returned V-ATPase pHluor -2, NALP1 inh 116*, PERK inh 0, CR mimetic SO 86 and Rce1 inhib inactive.
CCOc1ccc2cc(S(=O)(=O)N3CCCCC3)ccc2c1 was read as V-ATPase pHluor -1, NALP1 inh -21, NALP3 yeast inh 39, CR mimetic SO 81 and Rce1 inhib inactive.
Screening COc1ccc(C)cc1NC(=S)N1CC(C)OC(C)C1 (stereo unspecified) returned V-ATPase pHluor 15*, NALP1 inh 2, NALP3 yeast inh 9, CR mimetic SO 102 and Rce1 inhib inactive.
`CCOC(=O)CC(=O)Nc1ccccc1C(=O)O` gave V-ATPase pHluor -8, NALP1 inh -4, PERK inh 1, NALP3 yeast inh -9, CR mimetic SO 101 and Rce1 inhib inactive.
`Cc1ccc(S(=O)(=O)NCCCN(C)C)cc1` gave V-ATPase pHluor -4, NALP1 inh 31, PERK inh 3.2*, NALP3 yeast inh 6, CR mimetic SO 107 and Rce1 inhib inactive.
C[C@@H]1CCCCO[C@H](CN(C)C(=O)Nc2ccc3c(c2)OCO3)[C@H](C)CN([C@@H](C)CO)C(=O)c2cc(NS(=O)(=O)c3ccc(Cl)cc3)ccc2O1 was read as V-ATPase pHluor -2.
For O=[N+]([O-])c1cc(CN2CCOCC2)c2cccnc2c1O the results were NALP1 inh -2 and PERK inh 1.
CCOC(=O)C1=C(Nc2ccc(OC)cc2)OCC1=O was read as V-ATPase pHluor -1, NALP1 inh 4, PERK inh 2.9*, NALP3 yeast inh 8, CR mimetic SO 99 and Rce1 inhib inactive.
`COc1ccc(N2CCN(CCC(O)c3ccc4ccccc4c3)CC2)cc1` (stereo unspecified) gave V-ATPase pHluor 1, NALP1 inh 40*, NALP3 yeast inh 28, CR mimetic SO 98 and Rce1 inhib inactive.
`Nc1nc(SCC(=O)c2cc3ccccc3o2)n[nH]1` gave V-ATPase pHluor -3, NALP1 inh 22*, PERK inh 1, NALP3 yeast inh -2, CR mimetic SO 112 and Rce1 inhib inactive.
`CCc1oc2ccccc2c1C(=O)CCN1CCCCC1` gave V-ATPase pHluor 1, NALP1 inh 50*, PERK inh -1, NALP3 yeast inh 34, CR mimetic SO 103 and Rce1 inhib inactive.
`Cc1ccc2[nH]c(C)c(CCNC(=O)C3CCCCC3C(=O)OCC(F)(F)F)c2c1` (stereo unspecified) gave V-ATPase pHluor 2, NALP1 inh 17, PERK inh 0, NALP3 yeast inh 13, CR mimetic SO 96 and Rce1 inhib inactive.
For O=S(=O)(c1ccccc1)N(Cc1ccccc1)c1ccccn1 the results were V-ATPase pHluor 4, NALP1 inh -22, PERK inh -1, NALP3 yeast inh -48, CR mimetic SO 99 and Rce1 inhib inactive.
`C=CS(=O)(=O)c1ccc(Oc2ccc(S(=O)(=O)C=C)cc2)cc1` gave V-ATPase pHluor 1, NALP1 inh 75*, PERK inh -1, NALP3 yeast inh 39, CR mimetic SO 133 and Rce1 inhib inactive.
For Cc1cc(C)c(NC(=O)C2CCCCN2C)c(C)c1 (stereo unspecified) the results were V-ATPase pHluor -4, NALP1 inh 40*, PERK inh 0, NALP3 yeast inh 5, CR mimetic SO 88 and Rce1 inhib inactive.
`Cc1cc(NC(=O)c2oc3ccccc3c2C)ccc1-n1cnnn1` gave V-ATPase pHluor 7, NALP1 inh 8, PERK inh -2, NALP3 yeast inh 28, CR mimetic SO 99 and Rce1 inhib active.
`C[C@@H]1CCCCO[C@H](CN(C)C(=O)c2ccccc2)[C@@H](C)CN([C@H](C)CO)C(=O)c2cc(NC(=O)c3ccncc3)ccc2O1` gave V-ATPase pHluor 1.
For Cc1cc(C)c(S(=O)(=O)NCc2ccncc2)c(C)c1 the results were V-ATPase pHluor 2, NALP1 inh 39*, PERK inh -1, NALP3 yeast inh 17, CR mimetic SO 101 and Rce1 inhib inactive.
For CC(Cc1cccs1)NC(=O)Nc1ccc([N+](=O)[O-])cc1 (stereo unspecified) the results were V-ATPase pHluor 4, NALP1 inh -11, PERK inh 0, NALP3 yeast inh 7, CR mimetic SO 97 and Rce1 inhib active.
Screening COc1ccc(-n2nc(C(=O)NCC(=O)N3CCC(C)CC3)c3ccccc3c2=O)cc1 returned V-ATPase pHluor 0, NALP1 inh 21, NALP3 yeast inh 3, CR mimetic SO 89 and Rce1 inhib active.
